# The campaign covered roughly 310,000 compounds. About 14,000 (4.5%) showed an effect of 50% or more. The effect is printed as a negative number. The sample as a whole holds a higher share of strong results than the screen did.
# Biological target: human ether-à-go-go-related gene (hERG) potassium channel (human, UniProt Q12809)
# Experiment: primary screen, population patch clamp on CHO cells stably expressing hERG; higher = less effect of the substance
# 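Also: peak tail current of the secondary pulse compared with the same well before compound.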
# Sequence of human ether-à-go-go-related gene (hERG) potassium channel (Q12809 whole entry, looked up): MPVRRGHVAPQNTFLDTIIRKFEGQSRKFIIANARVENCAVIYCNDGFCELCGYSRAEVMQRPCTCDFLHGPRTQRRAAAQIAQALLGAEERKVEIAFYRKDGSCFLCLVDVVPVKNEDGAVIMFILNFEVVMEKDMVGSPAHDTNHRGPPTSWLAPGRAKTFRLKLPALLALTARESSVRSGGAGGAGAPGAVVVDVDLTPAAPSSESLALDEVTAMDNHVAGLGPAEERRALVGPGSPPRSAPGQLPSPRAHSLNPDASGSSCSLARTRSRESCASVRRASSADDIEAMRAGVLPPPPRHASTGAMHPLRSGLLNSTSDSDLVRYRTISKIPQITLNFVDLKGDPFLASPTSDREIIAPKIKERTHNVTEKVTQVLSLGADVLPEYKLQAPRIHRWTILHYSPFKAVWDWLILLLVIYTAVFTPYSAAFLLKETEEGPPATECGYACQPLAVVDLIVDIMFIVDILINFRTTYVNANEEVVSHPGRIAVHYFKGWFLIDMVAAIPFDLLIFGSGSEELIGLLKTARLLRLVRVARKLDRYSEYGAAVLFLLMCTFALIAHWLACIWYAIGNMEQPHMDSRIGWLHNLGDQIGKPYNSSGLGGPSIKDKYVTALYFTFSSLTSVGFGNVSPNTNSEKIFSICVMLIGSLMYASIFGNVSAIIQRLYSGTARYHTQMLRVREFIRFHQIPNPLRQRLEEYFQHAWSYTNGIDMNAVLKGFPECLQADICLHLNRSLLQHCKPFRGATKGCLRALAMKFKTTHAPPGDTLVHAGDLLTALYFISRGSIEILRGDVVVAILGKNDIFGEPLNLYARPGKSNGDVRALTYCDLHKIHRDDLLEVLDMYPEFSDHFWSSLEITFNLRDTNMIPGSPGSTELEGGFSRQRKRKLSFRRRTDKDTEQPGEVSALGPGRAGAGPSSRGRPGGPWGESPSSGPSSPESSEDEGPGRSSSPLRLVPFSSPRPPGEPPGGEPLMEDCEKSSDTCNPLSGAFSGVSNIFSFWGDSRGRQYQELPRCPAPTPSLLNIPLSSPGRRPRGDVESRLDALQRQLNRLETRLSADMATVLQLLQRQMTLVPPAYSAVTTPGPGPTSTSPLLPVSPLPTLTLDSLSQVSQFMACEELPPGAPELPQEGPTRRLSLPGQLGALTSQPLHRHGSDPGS
row,Compound,"hERG current change (%, negative = inhibition) at 10uM [%]"
1,Cc1nc2ccc(S(=O)(=O)N(C)CC(=O)N3CCc4ccccc43)cc2s1,-42.5
2,COc1cc(C(=O)NCc2cccnc2)ccc1OCC(=O)Nc1cccc(C(F)(F)F)c1,3.13
3,Cc1cc(C)n2cc(CSc3nnc(-c4ccccc4)o3)nc2n1,-38.3
4,CCc1cccc2c(C(=O)CSc3nncn3C)c[nH]c12,7.69
5,COC(=O)C1=C(c2ccc3ccccc3c2)C[C@@H]2CC[C@H]1N2C(=O)N1CCCCC1,2.21
6,Cc1ccc(S(=O)(=O)N(C)C)cc1NC(=O)C1CCC1,12.2
7,O=C(c1csc2c1CCCC2)N1CCN(c2ncccn2)CC1,-25.1
8,COc1ccc(/C=C/C(=O)Nc2cc(S(=O)(=O)N3CCCCC3)ccc2N2CCCCC2)cc1OC,4.11
9,C/C=C/C=C/C(=O)N1CC2(CC(c3cccc(NC(=O)/C=C/C)c3)=NO2)C[C@@H]1C(N)=O (stereo partly drawn),2.75
10,COc1ccc([N+](=O)[O-])cc1NC(=O)C(C)OC(=O)c1ccccn1 (stereo not drawn),-7.61
11,CCOc1ccc2nc(NC(=O)Cn3cnc4c3c(=O)n(C)c(=O)n4C)sc2c1,-41.9
12,Cc1ccccc1NC(=O)c1csc2c1CCCC2,-20.9
13,O=C(Nc1cccc(Cl)c1)c1cncn1-c1ccc(F)cc1,-68.1
14,CCn1c2c(c3cc(Cl)ccc31)CCCC2=O,3.71
15,O=[N+]([O-])c1ccc(N2CCC(=NOCc3ccc(Cl)cc3)CC2)cc1,-54.5
16,CCCCN(CC)CCCNC(=O)c1ccc(CS(=O)(=O)c2c(Cl)cccc2Cl)o1,-55.4
17,CCOc1ccc(C(=O)C2CCN(CC(=O)Nc3ccccc3N3CCOCC3)CC2)cc1,-53.6
18,CCC1CCCCN1CCNS(=O)(=O)c1ccc2c(c1)CCN2C(C)=O (stereo not drawn),-1.09
19,COc1ccc(NC(=O)c2cc(S(=O)(=O)Nc3ccc(OC)cc3)cs2)cc1,-3.01
20,CC(=O)c1ccc(OCCNS(=O)(=O)c2ccc(-n3cnnn3)c(C)c2)cc1,-2.88

row,Compound,"hERG current change (%, negative = inhibition) at 10uM [%]"
1,CN1CCc2nc(SC(C(=O)O)c3ccccc3)c(C#N)c(-c3cccs3)c2C1 (stereo not drawn),19.4
2,CCCn1c(N)[n+](CC(=O)c2ccco2)c2ccccc21.[Br-],-11.1
3,O=C(O)CCNC(=O)OCC1c2ccccc2-c2ccccc21,-6.49
4,Cc1ccc(-c2nc(CSCC(=O)NCc3cccnc3)c(C)o2)cc1,-15.3
5,O=C(Nc1ccc(C2=NCCN2)cc1)c1ccc(C(=O)Nc2ccc(C3=NCCN3)cc2)c([N+](=O)[O-])c1,20.1
6,O=C(C1=C[C@H](c2ccc3c(c2)OCO3)C[C@H](OCCCCO)O1)N1CCN(Cc2ccccc2)CC1,-62.8
7,O=C(c1cc2ccccc2o1)N1CCN(S(=O)(=O)/C=C/c2ccccc2)CC1,-30.8
8,CCCCN(C(=O)Nc1ccc(Cl)cc1)C1CCN(C(C)=O)CC1,-46
9,CNC(=O)/C(C#N)=C/c1c(N2CC(C)OC(C)C2)nc2ccccn2c1=O (stereo not drawn),1.43
10,Cc1ccc(Nc2nnc(SCn3nnc4ccccc4c3=O)s2)cc1,2.83
11,COC(=O)Cc1c[nH]c2cccc(OCC(O)CN(Cc3ccccc3)C(C)C)c12.O=C(O)c1ccccc1O (stereo not drawn),-63
12,Cc1ccc(S(=O)(=O)NCCC2(C(C)C)CCOC(C)(C)C2)cc1 (stereo not drawn),-17.9
13,C=CCNCCOc1c(C)cc(C)cc1Cl.O=C(O)C(=O)O,-21.2
14,CCCNC(=O)CSc1nc2ccccc2c(=O)n1CCC,3.3
15,CC1(C)CC(=O)c2cnc(NCC3CCCO3)nc2C1 (stereo not drawn),7.24
16,O=C1N(Cc2cccc(Cl)c2)C[C@@H]2C[C@@H](c3cccn3-c3ccccn3)N3CCC[C@@]123,-73.5
17,CCN(CC)P(=S)(c1c(C)nc2ccccn12)c1c(C)nc2ccccn12,-9.33
18,O=C(CSc1nc(-c2ccccc2)cc(=O)[nH]1)N1CCOCC1,5.84
19,Cc1ccc(C(=O)NCCc2ccccc2)cc1,-1.2
20,COc1cc(OC)c(OC)cc1CNC(C)C(O)c1ccccc1.Cl (stereo not drawn),12.6

row,Compound,"hERG current change (%, negative = inhibition) at 10uM [%]"
1,CCCNC(=O)N1c2ccccc2Sc2ccccc21,10.5
2,CC(=O)OCc1c(C(F)(F)F)nn(C)c1Oc1cccc(C(F)(F)F)c1,2.3
3,O=C(CCN1CCN(CC(=O)Nc2ccccc2Cl)CC1)Nc1ccccc1F,-69.1
4,CC(OC(=O)CNC(=O)COc1ccccc1)C(=O)N(C)Cc1ccccc1 (stereo not drawn),5.07
5,CCCSc1nnc(NC(=O)c2ccco2)s1,2.42
6,C=CCc1cc(C=O)cc(OCC)c1OCc1ccc(Cl)cc1,31.4
7,O=S(=O)(c1ccc(F)cc1)N1CCC(n2cnc3ccccc32)CC1,-39.7
8,CC(C)(C)c1ccc(NC(=O)CNC2CCCc3ccccc32)cc1.Cl (stereo not drawn),2.24
9,O=C(COC(=O)CNC(=O)c1sc2ccccc2c1Cl)Nc1c(Cl)cc(Cl)cc1Cl,15.6
10,Fc1ccc(C2c3[nH]c4ccccc4c3CCN2CCCn2cccn2)cc1 (stereo not drawn),-70.1
11,Cc1ccc(O)c(CNCCNCc2cc(C)ccc2O)c1,-11.9
12,OCCCNc1cc(-c2ccnc(Nc3cccc(Cl)c3)n2)ccn1,-30.3
13,COc1ccc(/C(O)=C2/C(=O)C(=O)N(CCN(C)C)C2c2cccnc2)cc1C (stereo not drawn),1.58
14,CCN(CC)S(=O)(=O)c1ccc(C(=O)OCCNC(=O)c2cccnc2)cc1,-2.68
15,O=C(CCc1nc2ccccc2c(=O)[nH]1)N1CCN(S(=O)(=O)c2ccc(F)cc2)CC1,-27.6
16,c1ccc2[nH]c(N3CCOCC3)nc2c1,8.82
17,CC(=O)c1ccc2c(c1)OCCOCCOCCO2,8.76
18,Cc1ccc(CNC(=O)CCC2CCCN(Cc3cccc4c3OCO4)C2)o1 (stereo not drawn),-63.2
19,CCN(CC(=O)Nc1c(F)cccc1F)C(=O)c1cc([N+](=O)[O-])ccc1N1CCOCC1,-4.57
20,COc1ccc(C(=O)NCCN2CCN(C(=O)c3ccc(OC)cc3)CC2)cc1,-75.2

# Source: paper PMC4336329 (PLoS ONE, 2015)
